Experiment [1] is described as follows: AP1 Signaling Pathway (AID 357).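 Further: ME-180 reporter cells stimulated with EGF at its EC50 level; on the % scale 0 is the no-effect control and ±100 the full control effect.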 The settings on record: ME-180 AP-1-bla reporter, EGF-induced, beta-lactamase ratio, 5 h; at 17.2 µM (top of the series) unless noted. Summed up:
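In this screen, ME-180 cells in Opti-MEM with 0.5% dialyzed FBS received EC50 EGF and compound titrations for 5 h. AP-1 reporter beta-lactamase was detected via CCF4 ratio, giving AC50 for positive and negative modulators.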

Experiment [2] is described as follows: NFAT Signaling Pathway (AID 444).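 Further: carbachol stimulus at about its EC50 of 1 µM final; on the % scale 0 is the no-effect control and ±100 the full control effect.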 The settings on record: Jurkat NFAT-bla M1, carbachol, beta-lactamase ratio, 5 h; at 17.2 µM (top of the series) unless noted. Summed up: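 Read-out: CCF4 FRET ratio (460 nm/530 nm) after 1 h RT dye loading, used for %activity and AC50 from titration series. Cells: Jurkat NFAT-β-lactamase/M1 line, treated with compound plus 1 uM carbachol for 5 h, 37 °C.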

A short description of experiment [3]: Stat Signaling Pathway (AID 446).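 Further: ME-180 cervical cancer cells given 40 pM IL-6 alongside compound; SIE-controlled beta-lactamase reporter measured as 460/530 nm FRET emission ratio; on the % scale 0 is the no-effect control and ±100 the full control effect.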 As to conditions: ME-180 (cervical carcinoma) SIE beta-lactamase reporter, IL-6 stimulated, 5 h; at 17.2 µM (top of the series) unless noted. In short, it runs like this: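 FRET read-out (405 nm excitation, 460/530 nm emission) of a beta-lactamase reporter under a STAT-inducible element in ME-180 cervical carcinoma cells. Cells with compound receive 40 pM IL-6 for 5 h. Values are normalised to AC90 stimulation and AC90 JAK-inhibitor controls.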

The target in experiment [4] is Cytochrome P450 1A2 (Homo sapiens) (UniProt P05177). Kind of experiment: p450-cyp1a2 (AID 410; calls by dose curve;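 further: -100% = full effect of reference inhibitor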). In short, it runs like this:
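20nM CYP1A2, 100uM Luciferin-ME (=Km), 100mM KPO4; cpd 10 min RT; +NADPH regen, 60 min RT; stop/detect 20 min; luminescence. Normalized to furafylline 57 uM = full inhibition.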

The target of experiment [5] is Glucocorticoid receptor (Homo sapiens) (UniProt P04150). Nature of the experiment: GR-GFP Redistribution (AID 450;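 active means compounds whose dose series gives a full or clear partial fitted curve of increased nuclear translocation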; further: potency means the concentration at half of the fitted maximal effect).
Experiment [6] has the same target. Nature of the experiment: GR-EFC Redistribution (AID 451; calls by dose curve; further: potency means the concentration at half of the fitted maximal effect). As to conditions: CHO-K1 GR-EFC translocation, beta-gal luminescence, 2 h. In short, it runs like this:
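Translocation of GR-ED fusion to nuclear EA restores b-gal, read by luminescence after 1 h room-temperature detection. Engineered CHO-K1 biosensor cells, 1,000/well, exposed 2 h at 37 C to titrations up to 46 uM final.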

For experiment [7], the target named is 3',5'-cyclic-AMP phosphodiesterase 4B (Homo sapiens) (UniProt Q07343). Kind of experiment: qHTS Assay for Inhibitors of PDE-IV (AID 607; active means well fitted activation curve with a large enough effect in the main read-out, with a control signal flat, not every such curve was filed as active; further: % of control where 0% means no effect). Summed up:
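Cell-based read-out of cAMP via a modified cyclic nucleotide-gated channel and membrane potential dye (535/590 nm) in HEK293 cells expressing PDE4 endogenously. Compounds tested up to 22.9 uM final; 100 uM RO 20-1724 reference.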
In general terms: Quantitative high-throughput screening tests each substance at several concentrations.

For experiment [8], the target named is Cytochrome P450 3A4 (Homo sapiens) (UniProt P08684). Nature of the experiment: qHTS Assay for Activators of Cytochrome P450 3A4 (AID 885; active means well fitted curve in the direction sought with a large enough effect; an effect the other way counts as inactive or inconclusive; further: nearly all actives have a fitted effect of over 65% in size). Summed up: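 Luminescent readout of luciferin formed from 25 uM Luciferin-PPXE (KM level) by 20 nM CYP3A4 in 200 mM KPO4, with 60 min NADPH-driven reaction at room temperature after 10 min compound exposure. Ketoconazole (57 uM) defined 100% inhibition.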

The target in experiment [9] is Cytochrome P450 2D6 (Homo sapiens) (UniProt P10635). Kind of experiment: qHTS Assay for Inhibitors and Substrates of Cytochrome P450 2D6 (AID 891; active means well fitted curve in the direction sought with a large enough effect; an effect the other way counts as inactive or inconclusive;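 further: luciferin methyl ether substrate demethylated by CYP2D6 with NADPH regeneration; on the % scale 0 is the no-effect control and ±100 the full control effect; nearly all actives have a fitted effect of over 60% in size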). Summed up:
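Luminescent read-out of luciferin formed by 5 nM human CYP2D6 demethylating 30 uM Luciferin-ME EGE (Km level) over 60 min at room temperature after NADPH regeneration addition. Data normalized to full inhibition by 1.43 uM quinidine.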

In experiment [10] the target is Ubiquitin carboxyl-terminal hydrolase 1 (Homo sapiens) (UniProt O94782). Kind of experiment: Inhibitors of USP1/UAF1: Pilot qHTS (AID 504865; active means well fitted curve in the direction sought with a large enough effect; an effect the other way counts as inactive or inconclusive; further: potency means the concentration at half of the fitted maximal effect; nearly all actives have a fitted effect of over 35% in size). Summed up: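 USP1/UAF1 complex at 1 nM preincubated 15 min at room temperature with compound, then Ub-Rho substrate added at 150 nM final. Fluorescence (480/540 nm) read kinetically in 50 mM HEPES pH 7.8, 0.5 mM EDTA, 1 mM TCEP, 0.1 mg/ml BSA, 0.01% Tween-20.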

The structures appear in SMILES notation. Values without a mark were called inactive. Results filed as inconclusive are left out. Calls of active or inactive are those of the source. Unless noted, the call rests on the fitted dose curve; in most records, active means well fitted curve in either direction with a large enough effect (not every such curve was filed as active); inconclusive means small, poorly fitted or top-dose-only effect, or another doubt; inactive means flat fitted curve, though single readings scatter.

Glucocorticoid receptor (Homo sapiens), sequence (P04150 whole entry, looked up): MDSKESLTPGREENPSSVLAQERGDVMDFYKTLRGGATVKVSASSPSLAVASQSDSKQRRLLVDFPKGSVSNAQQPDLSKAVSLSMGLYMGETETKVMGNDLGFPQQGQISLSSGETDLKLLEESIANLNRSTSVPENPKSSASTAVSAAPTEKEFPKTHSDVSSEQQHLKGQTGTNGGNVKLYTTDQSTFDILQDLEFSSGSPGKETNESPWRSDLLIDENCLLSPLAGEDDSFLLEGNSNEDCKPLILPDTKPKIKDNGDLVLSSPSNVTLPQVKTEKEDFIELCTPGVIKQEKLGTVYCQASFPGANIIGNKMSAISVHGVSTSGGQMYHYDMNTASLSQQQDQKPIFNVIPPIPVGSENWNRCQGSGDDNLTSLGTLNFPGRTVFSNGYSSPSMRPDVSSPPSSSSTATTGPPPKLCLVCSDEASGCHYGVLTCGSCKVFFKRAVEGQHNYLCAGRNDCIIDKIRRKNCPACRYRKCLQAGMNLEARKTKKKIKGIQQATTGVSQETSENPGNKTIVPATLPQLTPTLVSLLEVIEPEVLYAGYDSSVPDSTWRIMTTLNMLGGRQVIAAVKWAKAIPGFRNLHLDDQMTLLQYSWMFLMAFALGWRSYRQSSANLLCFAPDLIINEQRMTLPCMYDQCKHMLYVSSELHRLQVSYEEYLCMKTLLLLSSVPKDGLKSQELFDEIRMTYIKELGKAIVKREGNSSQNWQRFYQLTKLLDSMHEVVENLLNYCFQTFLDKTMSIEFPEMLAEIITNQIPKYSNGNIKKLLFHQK
Ubiquitin carboxyl-terminal hydrolase 1 (Homo sapiens), sequence (O94782 whole entry, looked up): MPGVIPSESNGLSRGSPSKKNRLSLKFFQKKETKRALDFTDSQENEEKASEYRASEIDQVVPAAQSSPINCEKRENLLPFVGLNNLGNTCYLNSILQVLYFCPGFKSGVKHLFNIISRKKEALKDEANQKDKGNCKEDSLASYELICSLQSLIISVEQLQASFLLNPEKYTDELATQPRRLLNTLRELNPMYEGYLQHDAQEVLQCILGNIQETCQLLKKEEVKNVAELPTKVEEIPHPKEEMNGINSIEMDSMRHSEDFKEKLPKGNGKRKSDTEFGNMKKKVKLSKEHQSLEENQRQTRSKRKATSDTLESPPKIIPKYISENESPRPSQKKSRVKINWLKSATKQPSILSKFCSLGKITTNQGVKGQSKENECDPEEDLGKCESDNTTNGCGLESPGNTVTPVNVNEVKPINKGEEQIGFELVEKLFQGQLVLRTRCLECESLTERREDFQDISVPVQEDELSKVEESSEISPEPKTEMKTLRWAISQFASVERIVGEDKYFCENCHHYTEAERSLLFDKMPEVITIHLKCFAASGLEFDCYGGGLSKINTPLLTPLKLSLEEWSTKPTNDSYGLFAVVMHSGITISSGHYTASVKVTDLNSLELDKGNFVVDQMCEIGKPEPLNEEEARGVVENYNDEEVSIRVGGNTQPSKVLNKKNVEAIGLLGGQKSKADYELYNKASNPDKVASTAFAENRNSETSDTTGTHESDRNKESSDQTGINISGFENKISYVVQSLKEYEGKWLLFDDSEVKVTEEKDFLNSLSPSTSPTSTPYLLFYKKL
Cytochrome P450 1A2 (Homo sapiens), sequence (P05177 whole entry, looked up): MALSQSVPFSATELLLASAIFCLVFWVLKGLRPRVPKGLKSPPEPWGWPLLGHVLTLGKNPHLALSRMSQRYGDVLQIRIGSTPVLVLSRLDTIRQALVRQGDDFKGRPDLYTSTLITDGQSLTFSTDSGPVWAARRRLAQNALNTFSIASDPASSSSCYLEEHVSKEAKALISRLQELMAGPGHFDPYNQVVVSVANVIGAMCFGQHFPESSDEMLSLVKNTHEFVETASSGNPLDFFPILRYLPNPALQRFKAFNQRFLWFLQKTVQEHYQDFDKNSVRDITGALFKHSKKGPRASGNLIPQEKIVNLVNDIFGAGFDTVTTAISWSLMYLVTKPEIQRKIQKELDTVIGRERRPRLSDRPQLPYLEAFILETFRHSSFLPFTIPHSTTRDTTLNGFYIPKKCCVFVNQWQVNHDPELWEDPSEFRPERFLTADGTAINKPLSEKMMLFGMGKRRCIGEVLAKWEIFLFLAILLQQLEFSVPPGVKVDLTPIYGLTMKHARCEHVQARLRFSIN
3',5'-cyclic-AMP phosphodiesterase 4B (Homo sapiens), sequence (Q07343 whole entry, looked up): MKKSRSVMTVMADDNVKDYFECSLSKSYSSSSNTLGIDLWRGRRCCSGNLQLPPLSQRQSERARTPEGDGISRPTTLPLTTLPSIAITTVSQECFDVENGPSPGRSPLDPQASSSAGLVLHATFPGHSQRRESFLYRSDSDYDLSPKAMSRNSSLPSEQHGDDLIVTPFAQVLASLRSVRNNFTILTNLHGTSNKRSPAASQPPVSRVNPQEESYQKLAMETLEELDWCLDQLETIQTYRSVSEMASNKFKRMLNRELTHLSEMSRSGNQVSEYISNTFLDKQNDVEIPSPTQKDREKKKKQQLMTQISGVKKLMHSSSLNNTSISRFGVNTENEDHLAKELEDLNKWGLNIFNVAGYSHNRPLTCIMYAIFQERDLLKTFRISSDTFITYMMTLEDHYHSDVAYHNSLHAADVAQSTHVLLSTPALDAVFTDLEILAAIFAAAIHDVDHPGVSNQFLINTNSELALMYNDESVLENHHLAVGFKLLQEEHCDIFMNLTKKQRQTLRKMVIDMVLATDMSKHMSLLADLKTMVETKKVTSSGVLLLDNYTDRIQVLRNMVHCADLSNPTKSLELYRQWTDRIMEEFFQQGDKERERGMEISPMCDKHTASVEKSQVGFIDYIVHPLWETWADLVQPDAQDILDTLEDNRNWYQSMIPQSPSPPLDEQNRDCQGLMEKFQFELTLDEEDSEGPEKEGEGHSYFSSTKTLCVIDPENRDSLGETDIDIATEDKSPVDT
Cytochrome P450 3A4 (Homo sapiens), sequence (P08684 whole entry, looked up): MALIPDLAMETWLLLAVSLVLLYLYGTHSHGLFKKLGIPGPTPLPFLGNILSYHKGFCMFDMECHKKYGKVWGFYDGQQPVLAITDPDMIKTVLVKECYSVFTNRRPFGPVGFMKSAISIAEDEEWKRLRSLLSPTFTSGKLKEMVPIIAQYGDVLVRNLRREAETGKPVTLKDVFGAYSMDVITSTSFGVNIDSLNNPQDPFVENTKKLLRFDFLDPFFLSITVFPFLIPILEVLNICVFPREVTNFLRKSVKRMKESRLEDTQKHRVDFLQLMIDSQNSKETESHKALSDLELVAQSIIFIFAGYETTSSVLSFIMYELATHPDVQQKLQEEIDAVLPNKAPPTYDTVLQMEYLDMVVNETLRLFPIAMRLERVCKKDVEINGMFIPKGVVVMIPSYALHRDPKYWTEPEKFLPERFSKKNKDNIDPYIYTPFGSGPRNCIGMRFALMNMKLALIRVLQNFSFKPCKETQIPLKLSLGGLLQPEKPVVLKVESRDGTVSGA
Cytochrome P450 2D6 (Homo sapiens), sequence (P10635 whole entry, looked up): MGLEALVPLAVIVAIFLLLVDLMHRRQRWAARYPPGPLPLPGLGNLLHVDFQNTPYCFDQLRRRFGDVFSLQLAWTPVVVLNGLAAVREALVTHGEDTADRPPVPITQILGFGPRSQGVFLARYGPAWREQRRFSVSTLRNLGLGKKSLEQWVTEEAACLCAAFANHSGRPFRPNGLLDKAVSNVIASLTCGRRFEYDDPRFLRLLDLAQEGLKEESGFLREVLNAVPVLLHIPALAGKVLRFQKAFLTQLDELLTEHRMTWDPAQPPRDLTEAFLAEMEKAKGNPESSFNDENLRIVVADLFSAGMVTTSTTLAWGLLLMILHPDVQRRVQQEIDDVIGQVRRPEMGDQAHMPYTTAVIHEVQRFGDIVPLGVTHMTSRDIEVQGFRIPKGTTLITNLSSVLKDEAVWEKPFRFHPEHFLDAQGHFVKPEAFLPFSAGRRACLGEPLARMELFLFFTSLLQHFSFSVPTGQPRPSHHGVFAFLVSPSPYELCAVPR

Consider `CN1CCc2c(c3c(n2C)CCN(C)[C@@H]3c2cccnc2)[C@H]1c1cccnc1`, for which the activity change, negative = inhibition is 5.56% in experiment [1] and 8.24% in [2]. Moreover, in [3], the activity, negative = inhibition is 9.53%.

For the compound `COc1cccc2c1C(=O)c1c(O)c3c(c(O)c1C2=O)C[C@](O)(C(C)=O)C[C@H]3O[C@@H]1C[C@H](N)[C@H](O)[C@H](C)O1`, in experiment [1], the activity change, negative = inhibition is -116% (active). The Potency result in [4], in experiment [7], in experiment [8] and in experiment [9] was “inactive” in each case. The Potency was greater than 20.6 µM in [5], greater than 20.6 µM in experiment [6] and 31.6 µM (active) in experiment [10].

For `O=C1c2ccccc2C(=O)N1c1ncccn1`, the activity change, negative = inhibition in experiment [1] was 6.61%; in experiment [2] it was -3.61%. For the same compound, the activity, negative = inhibition in experiment [3] was 9.87%. In [5], the Potency was greater than 20.6 µM.

`CCCCOC(=O)c1ccc(NC(=O)CSc2nncn2C)cc1`: the activity change, negative = inhibition in experiment [1] is 6.24%; in [2] it was 4.69%. The activity, negative = inhibition in experiment [3] is 4.52%. Besides, the Potency in experiment [5] is greater than 20.6 µM.

Consider `COc1cccc(Cn2c(OCC3CCCO3)nc3c2c(=O)n(C)c(=O)n3C)c1` (stereo not given), for which the activity change, negative = inhibition is -4.44% in [1] and -8.17% in experiment [2]. Moreover, the activity, negative = inhibition in experiment [3] is -4.79%. Further, in experiment [5], the Potency is greater than 20.6 µM.

Turning to `COC(=O)c1ccc(CN(C(C)=O)c2ccccc2)o1`, the activity change, negative = inhibition in experiment [1] was 10.5%; in [2], -7.2%. Also, the activity, negative = inhibition in experiment [3] was 7.8%. Moreover, the Potency in experiment [5] was greater than 20.6 µM.

In the case of `COc1ccc(C2C(C(C)=O)=C(O)C(=O)N2c2nccs2)cc1OC` (stereo not given), the figures for the activity change, negative = inhibition in [1] and in experiment [2] were -6.01% and 21.8%, respectively. Moreover, the activity, negative = inhibition in experiment [3] was 3.64%. Moreover, in experiment [5], the Potency was greater than 20.6 µM.

For the compound `Cc1ccc(OCC(=O)N(C)CCc2ccccn2)cc1`, the activity change, negative = inhibition was -3.13% in [1] and 5.19% in experiment [2]. The activity, negative = inhibition in experiment [3] was 6.69%. Further, in experiment [5], the Potency is greater than 20.6 µM.

For `Cn1c(=O)c2c(nc(NCc3ccc4c(c3)OCO4)n2Cc2ccccc2)n(C)c1=O`, the activity change, negative = inhibition in [1] was -13.1%; in [2], 6.4%. Besides, the activity, negative = inhibition in [3] is -25%. Further, in experiment [5], the Potency was greater than 20.6 µM.

Consider `CN(C)CCCN1C(=O)C(O)=C(C(=O)c2cc3ccccc3o2)C1c1ccccn1` (stereo not given), for which the values for the activity change, negative = inhibition in experiment [1] and in experiment [2] were 7.64% and 7.35%, respectively. Further, the activity, negative = inhibition in experiment [3] is -0.93%. Further, the Potency in experiment [5] is greater than 20.6 µM.

As to `COC(=O)CSc1nc(N)nc(C)c1Br`, the figures for the activity change, negative = inhibition in experiment [1] and in experiment [2] were 5.47% and 1.04%, respectively. In addition, the activity, negative = inhibition in [3] was 2.44%. The Potency in [5] was greater than 20.6 µM.

Consider `COC(=O)C1=C(C)N=C2SC(C)C(=O)N2C1c1ccc(C(=O)OC)cc1` (stereo not given), for which the activity change, negative = inhibition in [1] is -9.79%; in experiment [2] it was -6.71%. The activity, negative = inhibition in experiment [3] is -11.1%. For the same compound, the Potency in experiment [5] was greater than 20.6 µM.

Regarding `CC(=N\O)/C(CN(C)C)=N/O`, the activity change, negative = inhibition in experiment [1] was -9.85%; in experiment [2], 13%. Moreover, in experiment [3], the activity, negative = inhibition is 12%. Besides, in experiment [5], the Potency was greater than 20.6 µM.

(Values after PubChem BioAssay (NCATS).)
